In article PMC4336329 (PLoS ONE, 2015):
In all, about 310,000 compounds went through this assay and about 14,000 (4.5%) showed an effect of 50% or more. The effect is printed as a negative number. The sample holds strong results, similar compounds and a random draw of the others, so the mix is not that of the screen.

Target: human ether-à-go-go-related gene (hERG) potassium channel (human, UniProt Q12809)
Assay: primary screen, population patch clamp on CHO cells stably expressing hERG; higher = less effect of the substance
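Note: peak tail current of the secondary pulse compared with the same well before compound.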

human ether-à-go-go-related gene (hERG) potassium channel, sequence (Q12809 whole entry, looked up): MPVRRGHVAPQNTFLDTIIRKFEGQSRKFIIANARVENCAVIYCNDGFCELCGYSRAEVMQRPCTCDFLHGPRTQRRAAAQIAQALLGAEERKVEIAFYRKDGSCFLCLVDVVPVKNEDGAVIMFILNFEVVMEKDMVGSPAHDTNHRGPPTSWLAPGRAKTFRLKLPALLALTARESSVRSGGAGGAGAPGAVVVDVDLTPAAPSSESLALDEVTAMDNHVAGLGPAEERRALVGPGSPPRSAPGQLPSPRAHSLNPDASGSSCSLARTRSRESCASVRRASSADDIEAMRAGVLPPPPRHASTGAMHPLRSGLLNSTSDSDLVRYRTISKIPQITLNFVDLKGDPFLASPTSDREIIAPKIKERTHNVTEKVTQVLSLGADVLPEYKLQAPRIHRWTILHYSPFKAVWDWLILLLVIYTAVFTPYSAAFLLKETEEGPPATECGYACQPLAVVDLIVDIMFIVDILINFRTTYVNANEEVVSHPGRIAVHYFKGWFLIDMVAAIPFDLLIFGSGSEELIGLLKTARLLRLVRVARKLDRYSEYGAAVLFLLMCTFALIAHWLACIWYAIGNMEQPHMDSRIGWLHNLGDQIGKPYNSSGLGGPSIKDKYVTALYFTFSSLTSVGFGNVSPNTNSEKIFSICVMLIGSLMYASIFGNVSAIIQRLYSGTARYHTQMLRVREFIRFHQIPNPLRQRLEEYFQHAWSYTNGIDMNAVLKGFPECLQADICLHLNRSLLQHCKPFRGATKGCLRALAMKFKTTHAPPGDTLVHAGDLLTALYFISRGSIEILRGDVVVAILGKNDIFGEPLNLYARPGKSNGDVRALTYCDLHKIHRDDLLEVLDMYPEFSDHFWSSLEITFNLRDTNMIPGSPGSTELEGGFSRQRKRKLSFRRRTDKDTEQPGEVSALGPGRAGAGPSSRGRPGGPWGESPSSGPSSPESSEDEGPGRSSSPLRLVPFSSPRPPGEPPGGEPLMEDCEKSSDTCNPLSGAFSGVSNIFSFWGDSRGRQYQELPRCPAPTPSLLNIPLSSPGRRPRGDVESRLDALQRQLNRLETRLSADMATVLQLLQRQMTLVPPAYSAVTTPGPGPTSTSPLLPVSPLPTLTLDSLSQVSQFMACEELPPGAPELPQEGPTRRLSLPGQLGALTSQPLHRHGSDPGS

| SMILES | hERG current change (%, negative = inhibition) at 10uM |
| --- | --- |
| O=C(CSc1nc(C2CC2)nc2sc3c(c12)CCCC3)NCc1ccco1 | -6.99% |
| Cl.Clc1ccc(OCCOCCN2CCc3ccccc3C2)c(Cl)c1 | -69.8% |
| COc1ccc(C(=O)NCC(=O)OCC(=O)c2cc(OC)c(OC)c(OC)c2)cc1OC | 28.5% |
| CC(C)n1c(SCC(=O)Nc2nc3c(s2)CCCC3)nc2c1c(=O)n(C)c(=O)n2C | -59.2% |
| CN1CCN(C(c2ccccc2)c2ccccc2)CC1.Cl | -12.1% |
| Cc1ccccc1NC(=O)CN1CCC(n2nnc3ccccc32)CC1 | -38.8% |
| CC(CCc1ccccc1)NCc1ccc(Cl)cc1Cl.O=C(O)C(=O)O (stereo not drawn) | -31.5% |
| CCN(CC)S(=O)(=O)c1ccc(-c2nnc(SCc3nnc(-c4ccccc4)o3)o2)cc1 | 7.63% |
| COc1cc(OC)cc(C(=O)NNC(=O)c2ccc(-n3cncn3)c([N+](=O)[O-])c2)c1 | 5.46% |
| COc1ccc(-c2cc(C(F)(F)F)c(C#N)c(SCC(=O)Nc3nc(C)co3)n2)cc1 | 1.46% |
| O=C(COC(=O)CNC(=O)c1cccc([N+](=O)[O-])c1)Nc1cccc(S(=O)(=O)N2CCCCC2)c1 | -30.8% |
| CCc1nnc(NC(=O)CSc2ncc(-c3ccccc3)n2CC)s1 | -17.9% |
| O=C1CC(N2CCN(c3ccc(O)cc3)CC2)C(=O)N1Cc1cccs1 (stereo not drawn) | -7.15% |
| Cc1c(C=O)c2ccccc2n1CC(=O)NCc1ccc2c(c1)OCO2 | 21.8% |
| CC1CCCC(C)N1C(=O)COC(=O)C1CCN(S(=O)(=O)c2c(Cl)cccc2Cl)CC1 (stereo not drawn) | -30.1% |
| COc1cccc(/C=C2\SC(=O)NC2=O)c1OCc1ccc(C(=O)O)cc1 | 9.69% |
| COC(=O)c1ccc2c(c1)C(C)(C)C(/C=C/c1ccc(O)cc1)=[N+]2C.[I-] | -70.9% |
| O=C1CC(c2cccc(Cl)c2)CC(O)=C1C=NC1CCCC1 (stereo not drawn) | -59.8% |
| Cc1ccc(CNc2ccc3c(c2)nc(C)n3C)cc1 | -21.9% |
| Cc1cc(C(=O)N2CCC(Cc3ccccc3)CC2)ccc1[N+](=O)[O-] | -38.5% |
| O=C(Nc1ncccc1O)c1ccc(Cl)c(S(=O)(=O)N2CCCCCC2)c1 | -61% |
| COc1cc(CNCCc2ccccc2)ccc1OCc1ccc(Cl)nc1.Cl | -39.5% |
| Cn1cccc1Cc1nnc(SCC(=O)NCC2CCCO2)n1CCc1ccccc1 (stereo not drawn) | -10.8% |

| SMILES | hERG current change (%, negative = inhibition) at 10uM |
| --- | --- |
| COc1ccc(NC(=S)N(C(C)C)C2CCN(C(C)C)CC2)cc1Cl | 0.307% |
| O=C(c1cc(F)ccc1F)C1CCCN(Cc2cc(Cl)ccc2O)C1 (stereo not drawn) | 0.916% |
| CN(C)C(=O)Oc1c(Cl)cc(Cl)c2ccccc12 | -36.2% |
| CCOc1ccccc1N1CC(C(=O)N2CCc3ccccc3C2)CC1=O (stereo not drawn) | -19.4% |
| CCc1ccc(OCC(=O)N/N=C(\C)c2ccc3c(c2)OCCO3)cc1 | -21.5% |
| NS(=O)(=O)c1ccc(NC(=O)c2cc(-c3cc(Cl)ccc3O)n[nH]2)cc1 | 15.7% |
| CCN1C2=NCCCN2c2ccccc21.Cl | 1.64% |
| C/C=C/Cn1c(N2CCCCCC2)nc2c1c(=O)[nH]c(=O)n2C | -5.14% |
| CCOc1ccc(OCC)c(NC(=O)C2CCN(c3nn4c(=O)cc(C)nc4s3)CC2)c1 | -30.5% |
| Cc1nnc2ccc(-c3cccc(NC(=O)c4ccco4)c3)nn12 | -5.08% |
| CCCCNC(=O)CN(CCc1ccccc1)S(C)(=O)=O | -12.6% |
| Cc1cc(C)n2nc(-c3sccc3-n3c(C)ccc3C)cc2n1 | 17.3% |
| Cc1ccc(S(=O)(=O)c2c(N)n(CCCN(C)C)c3nc4ccccc4nc23)cc1 | -59% |
| CC(=O)c1cccc(Nc2cc(C)nc3ccccc23)c1.Cl | -64% |
| CNCCOc1ccc(Cl)c(Cl)c1.O=C(O)C(=O)O | 12.8% |
| O=C(CCN1C(=O)C2C3C=CC(C3)C2C1=O)Nc1ccccc1 (stereo not drawn) | 21.1% |
| COCCCn1cc(C(=O)c2ccccc2OCC(=O)Nc2cccc(F)c2)cc(C#N)c1=O | -35.9% |
| CCC(C(=O)NCc1ccc(C)cc1)c1ccccc1 (stereo not drawn) | -1.35% |
| COc1ccc(C2SCC(=O)N2CCc2ccc(OC)c(OC)c2)cc1 (stereo not drawn) | -31.3% |
| COc1cccc(C(=O)NC2CC3CCCC(C2)N3CC(=O)Nc2ccccc2)c1.Cl (stereo not drawn) | -54.4% |
| Cc1ccc(C(=O)N2CCCC(N3CCN(c4cccc(C(F)(F)F)c4)CC3)C2)s1 (stereo not drawn) | -51% |
| CC(NC(=O)COc1ccc([N+](=O)[O-])cc1)c1ccccc1 (stereo not drawn) | -34.5% |
